This is an account of results in PubChem BioAssay (NCI).

The panel holds about 83,000 compounds, 20% with a hit somewhere; the sample as a whole holds those more often.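 Cell lines were cultured in 96-well plates, exposed to a single compound concentration, and assessed for percent growth 48 hours later.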 Values without a mark were called inactive. The source made the active and inactive calls.

The test system of the experiment is IGROV1 ovarian. The experiment is described as follows: NCI-60 one-dose screen, 48 h (100 = growth as untreated, 0 = no growth, -100 = all killed). The settings on record: 10 µM unless noted. Here is the method: Growth inhibition of the IGROV1 human tumor cell line is measured as a screen for anti-cancer activity. Cells are grown in 96 well plates and exposed to the test compound for 48 hours. Compounds are tested at a single concentration, which is 10^-5 M for most compounds. The reported endpoint is percent growth (GI% or GIPRCNT), where numbers from 0 - 100% represent growth inhibition, and numbers from -100% - 0 represent cell death. For example, a value of 40 represents 60% growth inhibition. A value of 0 means no net growth occurred over the course of the experiment. A value of -40 indicates 40% of cells at the beginning of the experiment died by the end of the experiment. A value of -100 means all cells are dead at the end of the experiment.
NCI-60 Human Tumor Cell Lines Screen was performed using the standard one-dose NCI protocol, which is described in more detail at https://dtp.cancer.gov/discovery_development/nci-60/default.htm.
Compounds with GIPRCNT values below 10 were considered active. Activity score was based on GIPRCNT using the following formula: […]
Score is 0 for GIPRCNT values of 100 or above, 50 for GIPRCNT values of 0, and 100 for GIPRCNT values of -100.
On to `COc1cccc(NC(=O)c2sc3nc(C)c(C(=O)c4ccccc4)cc3c2N)c1`, for which the growth was 91.7%. The value for `COCCn1cc(-c2nc(-c3cc4cccnc4n3C)cs2)c2cc(OC)ccc21` was 28.4%; that for `Cc1[nH]c(C(=O)Nc2ccc(C(N)=O)cc2OC(C)C)c(Cl)c1Cl` was 95.1%. For the compound `COc1cc(-c2c(-c3ccccc3)c[nH]c2C(=O)NCCCO)c(OC)c2c1OCO2`, the growth is 107%. The value for `COc1cccc(C2C3=C(COC3=O)N(CCO)c3cc4c(cc32)OCCO4)c1` (stereo not given) was 13.8%. For the compound `CCN1C(=O)N(CC)C2C1NC(=S)N2/N=C/C=C/c1ccccc1` (stereo not given), the growth was 21%.

For the compound `COc1cc2cc(Oc3ccc(NC(=O)Nc4ccc(Cl)c(Cl)c4)cc3)c(C)nc2cc1OCCN1CCCCC1`, the growth is 93.4%. The value for `CN1CCN(c2ccc(Nc3ncc4[nH]c(=O)n(Cc5ccccc5N)c4n3)cc2)CC1` was 77.6%; that for `O=C(/C=C/c1ccco1)c1ccc(Nc2ccnc3cc(Cl)ccc23)cc1` was 120%; that for `CCCCCCCCCCCCCC[n+]1ccc2c(C)c3c(c(C)c2c1)c1cc(O)ccc1n3CC` was -75.6% (active). Regarding `COC(=O)[C@@H](Cc1c[nH]c2ccccc12)NC(=O)[C@H](Cc1ccccc1)NCc1ccncc1`, the growth was 101%.

In the case of `N#C/C(Sc1nc2sc3c(c2c(=O)n1Cc1ccccc1)CCCC3)=C1/SC=C(c2ccc(Cl)cc2)N1c1ccccc1`, the growth was 38.2%.

`CNC1=C([N+](=O)[O-])C(c2ccc(OC)cc2)C(C#N)=C(c2ccc[nH]2)O1` (stereo not given): the growth was 104%. The value for `CCNCCNc1c(C)c(-c2ccc(C(F)(F)F)cc2)c(C#N)c2nc3ccccc3n12` was 78.9%.

As for `Cn1cc(-c2nc(-c3c[nH]c4c(Cl)nccc34)cs2)c2ccccc21`, the growth is 105%.

For the compound `CC1=C(C(=O)c2ccccc2)C(c2ccc3c(c2)OCO3)NC(=S)N1` (stereo not given), the growth is 46.1%.

With `Nc1ccc(N)c2c1C(=O)c1cccc([N+](=O)[O-])c1C2=O`, the growth is 18.6%. The value for `C=C1/C(=C\C=C2/CCC[C@]3(C)[C@@H]([C@H](C)CCCC(C)(C)O)CC[C@@H]23)C[C@@H](OC(=O)CBr)C[C@@H]1O` was -65.5% (active); that for `C/C(=N\NC(=O)c1ccc(C(C)(C)C)cc1)c1ccc(O)cc1O` was 23.8%.

Consider `COc1cc2c(cc1-c1c(C)noc1C)ncc1nc(C3CCOCC3)n(C3CCC(OC(F)F)CC3)c12` (stereo not given), for which the growth is 55.7%. The same measure for `COc1cc(-c2ccc(-c3ccc(C(=N)N)s3)s2)cc(OC)c1OC`: 71.7%; for `CC(=O)O[C@H]1CC[C@@]2(C)C(=CC[C@@H]3[C@@H]2CC[C@]2(C)C(Cl)=C(c4nc5ccc(Cl)cn5c4NC(C)(C)C)C[C@@H]32)C1`: 87.9%; for `Cc1ccc(NC(=O)c2ccc(Nc3ncnc4c3cnn4-c3cccc(F)c3)cc2)cc1`: 97.9%. The same measure for `COc1cc(C(=O)n2nc(NCCCc3ccccc3)c3cc(N)ccc32)cc(OC)c1OC`: 110%; for `CNC(=O)c1cc(Oc2ccc3nc(NC(=O)Nc4ccc(F)cc4F)sc3c2)ccn1`: 84.2%. The value for `CCCC[N+]1(C)CCN=C1Cc1ccccc1` (stereo not given) was 106%; that for `O=C(/C=C/c1ccc(Cl)cc1)c1ccc(-n2cc(CN3CCN(c4cc5c(cc4F)c(=O)c(C(=O)O)cn5C4CC4)CC3)nn2)cc1` was 59%; that for `N#Cc1c(-c2ccc(Cl)cc2)nc(NN=Cc2cccc(Cl)c2)nc1N1CCOCC1` was 75.2%. As to `O=C1Nc2ccccc2/C1=C/c1cccn1CCCCCCn1c2ccccc2c(=O)c2ccccc21`, the growth was 88%. The value for `CN(C)c1ccc(Cc2cc(-c3ccccc3)nn(C/C(=N/O)c3ccccc3)c2=O)cc1` was 68.5%. The same measure for `Cn1cc(-c2ccc3occ(-c4cccc(-c5ccncc5)c4)c3n2)cn1`: 15.7%.

In the case of `CNC(=O)c1cc(Oc2cccc3nc(NC(=O)Nc4ccc(F)cc4F)ccc23)ccn1`, the growth was 35%. The same measure for `CCNc1nc(-c2ccc(Cl)c(OC)c2)c(-c2ccnc(NCCNS(=O)(=O)c3ccc(Cl)cc3)n2)s1`: 39.3%; for `CS(=O)(=O)c1ccc(/C(=N/NC(N)=S)c2ccc(F)cc2)cc1`: 101%. The same measure for `O=C(Nc1ncc(Cc2ccc(Cl)cc2)s1)C1=NCCCCN1`: 107%; for `O=C(CN1C(=O)NC2NC(=O)NC21)N/N=C/c1cccc([N+](=O)[O-])c1` (stereo not given): 103%; for `COC(=O)[C@@H](Cc1c[nH]c2ccccc12)NC[C@@H](O)CN1C(=O)/C(=C\c2cc(OC)c(OC)c(OC)c2)c2ccccc21`: 78.9%. As for `Cc1cc2c(c(C)n1)CN(C(=O)Nc1nc(-c3cncs3)ccc1N)C2`, the growth is 92.6%. The value for `Fc1ccc(/C=C/c2cc(/C=C/c3ccc(F)cc3)n(-c3cc(F)cc(F)c3)n2)cc1` was 90.3%; that for `Cc1c(CC(=O)Nc2ccccc2)nnn1-c1ccccc1` was 106%.
